From paper PMC12864922, “TDP-43 directly inhibits mRNA accumulation in neurites through modulation of mRNA stability”
The full ranking holds about 9,900 sequences; the median of “r (bound/input frequency ratio)” is about 0.7, and the highest 2% start at about 6.5. Shown is part of a subset that was picked to be rich in the highest values.

B1: ENSMUSG00000042529.105|Kcnj12 (ssRNA)
RNA: GGGAGUUCUACAGUCCGACGAUCGCUUCGAUAUCCGCAUGCUAAGGUCUGUUUUCUCCCUCACGUGGGCCAGGGCCUUAAGCGAGUUGUCAUGCUUAAGGAUGAAUCAGGCUGCUUGUGACCAUGUUAACGAUUCUAAUAAAGUGUCUGGAUGUCUCUUGGGGGUGGGGCCCACUAGGGUGAAUCUGGCUUGCUCUUCUGUUUGAUGUUGUUGUACCUCAGCUGCCUCAGGGCUGGGUUUAGACACCCCUUCCCCCACCCCCACUCCGUACUCCCUGUUGUGCUUCCCUUCCUAUUUAGUCCCCUCUUGCGGUCGCACUAGUGUGGAAUUCUCGGGUGUCAAGG
B2: ENSMUSG00000090935.77|Synj2bp (ssRNA)
RNA: GGGAGUUCUACAGUCCGACGAUCGCUUCGAUAUCCGCAUGCUACUUUGUCAGCAUAGGCAGGAGUCCUUUAGGAUUUCUGCCUAUCAGUAAAAGAAGUAUGUAACCCAAGUUCUACCUUCAGUGGAUUAAAGUUUCAUUAAGUGAAAAUGGAAAGAAAGUAGAAUUACUUGGUAAGAGGCCAAAUGAGGAUACAGAGGCUGAAGAAGAUUGAAAGGAGCUAGUGUAAACAAACAAACAAACAAACAAACAAAAAACCAAACCCCAAAACAAAAACAAAAACAAAACAAAAUUGGAGAAAGCAGCUCUUGCGGUCGCACUAGUGUGGAAUUCUCGGGUGUCAAGG
B3: ENSMUSG00000090935.604|Synj2bp|54:59 (ssRNA)
RNA: GGGAGUUCUACAGUCCGACGAUCGCUUCGAUAUCCGCAUGCUACUAAUAGACACUGUUUGCUUCAGUUGUUUUUGUUUCCUUUUCCUACAGUUUUCACACACGGUGAUUUCAUUUAAUUAAUUGGACAGUCUAGCCACAGGCAACAAAUAGAAAUAGUAUUUGUAAUUAUAGUCUAUGCCAGGGACUGUCUUAAACUGAUUAGUAACACUAUGACUUACCCUGAGAUCUAAGUAUUGCUAUAAAGAGACUGAAGAGGAGAGAAUAAAGUAUUUUCCUAGGACUACAUAGUUGGUAAAAGAGAACUCUUGCGGUCGCACUAGUGUGGAAUUCUCGGGUGUCAAGG
B4: ENSMUSG00000035279.10|Ssc5d|99:105 (ssRNA)
RNA: GGGAGUUCUACAGUCCGACGAUCGCUUCGAUAUCCGCAUGCUAAUGCCUUCAAACCACCCAGAAGCCAGACCUUACACUCAGCUUCAGACCACCUCACUCAAGGGCCAACCCCUAAUCACAACCCAGAUCCUUUUGGGCCAACACACACCCCAUUACCACCAGUAAGGGUCAUGGCUUGUGAGCCACCUGCCUUGGUGGAGCUGGUAGGUGCUGUGAGGGAGGUGGGUGACCAGCUGCAGAGACUGACCUGGGUCCUGGAGCAGGACCGGCAGGAGCGCCAAGUCCUGGCACUGGGCCUAGCCCUCUUGCGGUCGCACUAGUGUGGAAUUCUCGGGUGUCAAGG
B5: ENSMUSG00000031028.241|Tub (ssRNA)
RNA: GGGAGUUCUACAGUCCGACGAUCGCUUCGAUAUCCGCAUGCUAGGUUCUGGGGCUGGGCUUGGACACGCCCUCCAUUGGGAUGGCACCACUCAUCUGGUGGGCUUGGGAACUCCAAGCUCUUGCCUGUGUGCCAUCUGUGAGAAGCUUCUUGGAGCUGAGACACCAGAGGGAAGCAAAGAGCAUUUAGACAUUGCUUUUUGCUUUGAAAUAGAUAUGUUUGGAAACGCUAAGUAGAAGUUUAAAAAGUAGAGUCAUGUAGAGUCAUGCUUUGAAUAUGUGGGUCAUGCUUUAGAUAUGAAGAGCUCUUGCGGUCGCACUAGUGUGGAAUUCUCGGGUGUCAAGG
B6: ENSMUSG00000061578.211|Ksr2 (ssRNA)
RNA: GGGAGUUCUACAGUCCGACGAUCGCUUCGAUAUCCGCAUGCUAUGACACAAGAGGCAAAGCUGUCCCUAAGCAGAGAAUUAGCAGGGUUAGCCAGACAGCAAAAUCCAUGUAAACAUACAAAACCACCCCCCCUUUUUGAGUGGCCCUAUUGGAUGUACACACUAGGACCAAGCACGGGUCCAAAGCAGGAAGACUGAUUGACAGUAGUCACACUUCUAGAGAGAUGUACCCCAUGACACUUUCAAGUCUUUUCAGAACCUUCUCACCCCUUUGCAAAGCUCUUGCCGUCUGCACCCGGGACCCUCUUGCGGUCGCACUAGUGUGGAAUUCUCGGGUGUCAAGG
B7: ENSMUSG00000090935.117|Synj2bp (ssRNA)
RNA: GGGAGUUCUACAGUCCGACGAUCGCUUCGAUAUCCGCAUGCUAUUUGCCCUCACCAUGGUAGCAGUUUGGGCCUUCGUGAGAUACCGAAAGCAGCUUUGAAAUGCUUGCUGUCUUCCAGUGUGUCCAAUGAACUCUCUCUCUCACUCACCAUCUCUGACAUCCUCCCAUAUUCUUUCUCCUCCACAUAGCCAAUACAAGAUUUAAAGUGACUGCUUAUCACCCAAAACCCUGCUAUUCAAAAUCUCCUAUUCUAAUGGAAGAGUACAGGGGUUAUUUGAAGAAAAGCUGUGGUGGUGUGUGUGCUCUUGCGGUCGCACUAGUGUGGAAUUCUCGGGUGUCAAGG
B8: ENSMUSG00000061578.735|Ksr2 (ssRNA)
RNA: GGGAGUUCUACAGUCCGACGAUCGCUUCGAUAUCCGCAUGCUAUGUAUCAAGACCUUGGAGUUGUCUAAGGCUGUGGGUUUUAAAUACCUGCUGCAGGCCUCCCAUCUCUGGCUCUUUGUUUCCACUCUGGCCCAAGUUUGAGUCUCCAUAUGGGCCCUUCCUGUCCUCAUGCCCUGCCUGUCUUCAUUCCACCCAUCCACCCUCCUAAGGAUUGGUCUUGUUCCGAGAGUGAUCCUGGUAACGCCAAGCCUCCCUCUGCCCCUGUGUUGGCUUCUGUGACGGACUACCACACACCAAGAGGUCUCUUGCGGUCGCACUAGUGUGGAAUUCUCGGGUGUCAAGG
B9: ENSMUSG00000029028.148|Lrrc47 (ssRNA)
RNA: GGGAGUUCUACAGUCCGACGAUCGCUUCGAUAUCCGCAUGCUAUUGAGAACAUCAUGUUGUGAGUGUAAUCUUCUUAGAGCUUGUUUCCAGGCACCGUGCUGCCGCCAUGCUCCCAGGGCAGCAUCUGCCUUCCACGGCUGUGCUUGGAACUGUAGUGCUGGUCGUUGUUGGCACAUCUGCGCCUUGGCCAAGGAAGUUAUCUAUGUCCGUGUAGUCCUUUGUAGUCAGACAGAUGCUUCGUGGACUGUGCCUCACACAUGGCCCUGCAGGCUCCAUGUCAGCGUGUCCCACUAUUCAUGUCCCUCUUGCGGUCGCACUAGUGUGGAAUUCUCGGGUGUCAAGG
B10: ENSMUSG00000004113.103|Cacna1b (ssRNA)
RNA: GGGAGUUCUACAGUCCGACGAUCGCUUCGAUAUCCGCAUGCUAAUCCUAAGCAGGAGGUAGCUGAGUUGAGAUGGACCCAGCAAAUCCAAAUCCUAUGUCAUGGCCUCCAGCAUCCAGGGUGGGUCCUUGGGACUUUUCUUAGGAGGGACUUUCUGAGCCUCGUGGAGAGUGUGGUUUGUCCAAAUGUGUGGCAUGGGAGAUAGGGUACCCCUGAAAGCAAGGAAAGGAGCCCAGCUGUGGCCUGGUAGCACCUGCCGGCACCAGUGAUCUCACGUCUCUUGUGGUCUUGGAGUCAAAUAGCACUCUUGCGGUCGCACUAGUGUGGAAUUCUCGGGUGUCAAGG
B11: ENSMUSG00000061578.1429|Ksr2|169:173 (ssRNA)
RNA: GGGAGUUCUACAGUCCGACGAUCGCUUCGAUAUCCGCAUGCUAAGAUCUGUCUUGCUCUCUGUCUCUCUCACUCAUUGCCAACAUGUUGCUGGGAAAGAAUAUUUGAUUUAGAUGCCAAUCAGGAAGGCAAGUAGGAUGGAUGGAUGAGUGAGUGGAUAGGUAGGUAUAUAAAUGGAUGGAUGGGUGAUGGAUGGGUAAAUGAAUGGAUAGCAUACUGAAUGAAUGGAUGAUGGAUGAAUGGAUGGGUAGGUGGGUAGAUAGGUAUAUGAAUGAAUGGAUGAAUGGAUGGGUGAAUGGAUGGACUCUUGCGGUCGCACUAGUGUGGAAUUCUCGGGUGUCAAGG
B12: ENSMUSG00000035279.28|Ssc5d (ssRNA)
RNA: GGGAGUUCUACAGUCCGACGAUCGCUUCGAUAUCCGCAUGCUACAUUACCACCAGUAAGGGUCAUGGCUUGUGAGCCACCUGCCUUGGUGGAGCUGGUAGGUGCUGUGAGGGAGGUGGGUGACCAGCUGCAGAGACUGACCUGGGUCCUGGAGCAGGACCGGCAGGAGCGCCAAGUCCUGGCACUGGGCCUAGCCCAGUUGGUAGAGGCUGCUCAGGGGUUGGGGCAGCUGAGUGAGACUGUAAAGAGGCUAGCAGAGGUGGCCUGGCCCCCCAGCACUCCUGUGCCCAUGACCACCACCACACUCUUGCGGUCGCACUAGUGUGGAAUUCUCGGGUGUCAAGG
B13: ENSMUSG00000031028.488|Tub|93:99;130:136 (ssRNA)
RNA: GGGAGUUCUACAGUCCGACGAUCGCUUCGAUAUCCGCAUGCUAAGGAGGAGCUGAGAUGUGCACCCUUUUAAAUGAACAUGGGGUGGUGAUGGUGCCUUAACAAUCUUGACACUAAGGUGAAGCAAGCAAGUAAGCACACACCCUCUGGGAAGACAGGAGUCGGAAGCCAAGCACACACGCAACAGUCUGGAAGAGAGCUUUUGGUAAUCAUACCGUCUUCAGUGACAAGGCAACAAUGCUGUAAAGUGGGUUUGUUUGGUUUUGUUUUUUCUUUCUCUUUUAUGGAAAUGGCAGGUCUAUUUCUCUUGCGGUCGCACUAGUGUGGAAUUCUCGGGUGUCAAGG

Biological target: TDP-43 (Homo sapiens, UniProt Q13148 1-414)
Assay: RNA Bind-n-Seq with designed 260-mer pool; 25 mM Tris-HCl, 150 mM KCl, 3 mM MgCl2, BSA (printed 500 mg/mL), 20 units/mL SUPERase IN; pH not stated; 500 nM RNA pool, 1 h, 4 C; TDP-43 5, 50, 500 nM; high values mean tight binding
Conditions: protein: recombinant; tags: SBP (GST cleaved off with PreScission; pGEX-GST-SBP)
Summary of the method: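 In 25 mM Tris-HCl, 150 mM KCl, 3 mM MgCl2, BSA and SUPERase IN, 500 nM of an in vitro-transcribed 260-nt 3′ UTR oligo pool was incubated for 1 h at 4 °C with SBP-tagged TDP-43 (5, 50 or 500 nM) captured on streptavidin beads. RNA remaining after washes was biotin-eluted, reverse transcribed, PCR-amplified and sequenced. Binding, R, is the bound-sample abundance of each oligo, normalized to mapped reads, divided by its abundance in input. Each duplicate used a separate, independent protein batch.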

Sequence of TDP-43 (Q13148 whole entry): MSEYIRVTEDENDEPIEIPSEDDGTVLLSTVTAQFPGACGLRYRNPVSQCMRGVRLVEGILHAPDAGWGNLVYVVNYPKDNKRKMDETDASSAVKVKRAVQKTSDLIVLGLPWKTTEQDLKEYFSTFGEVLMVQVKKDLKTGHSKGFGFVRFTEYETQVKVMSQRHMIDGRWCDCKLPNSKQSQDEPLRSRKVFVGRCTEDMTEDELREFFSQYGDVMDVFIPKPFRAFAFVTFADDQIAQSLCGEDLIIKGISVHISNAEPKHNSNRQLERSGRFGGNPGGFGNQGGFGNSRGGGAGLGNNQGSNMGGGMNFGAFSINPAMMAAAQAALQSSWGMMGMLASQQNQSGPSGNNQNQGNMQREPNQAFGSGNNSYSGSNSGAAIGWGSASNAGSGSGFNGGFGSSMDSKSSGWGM

Binder	binding signal
B1	3.16 R (bound/input frequency ratio)
B2	0.858 R (bound/input frequency ratio)
B3	0.0675 R (bound/input frequency ratio)
B4	1.24 R (bound/input frequency ratio)
B5	0.949 R (bound/input frequency ratio)
B6	0.667 R (bound/input frequency ratio)
B7	1.43 R (bound/input frequency ratio)
B8	1.36 R (bound/input frequency ratio)
B9	1.13 R (bound/input frequency ratio)
B10	1.15 R (bound/input frequency ratio)
B11	5.89 R (bound/input frequency ratio)
B12	0.915 R (bound/input frequency ratio)
B13	0.906 R (bound/input frequency ratio)
